Values joined by “and” are separate entries in the source; they are usually repeats but may differ in a detail not shown here. Equal values may be shown once. Hit rate of the full screen: of about 5,500 compounds, about 2,000 (36%) were called active. Inconclusive results (about 18%) are left out. Rule as the data show it: active = normalized growth mostly below about 0.91 (no sharp cut-off); inconclusive = no clear call, values can overlap the other calls; inactive = mostly above about 0.92. This is one part of the list.
Experiment: chemical genetic growth profiling, strain panel (AID 1159580);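 also: tested at 20 µM; growth read once vehicle control cultures reached saturation at 30 °C; 1 = growth at the plate median or of vehicle wells; lower values mean less growth of the strain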
Conditions: S. cerevisiae deletion strains, growth OD

Measured: normalized growth

CC1=C2C(O)C(=O)OC3CC4C(C)(C)C(=O)C=C[C@]4(C)C(CC1)[C@]23C (stereo partly specified)
inactive: locus YAL021C, strain ccr4, hits give low values 1.01 | locus YAL026C, strain drs2, hits give low values 1.02 | locus YAL030W, strain snc1, hits give low values 1.01 | locus YBL061C, strain skt5, hits give low values 1.01 | locus YBR009C, strain hhf1, hits give low values 1 | locus YBR021W, strain FUR4, hits give low values 0.994 | locus YBR023C, strain chs3, hits give low values 1.02 | locus YBR171W, strain sec66, hits give low values 1.01 | locus YBR229C, strain ROT2, hits give low values 1.02 | locus YBR231C, strain swc5, hits give low values 1 | locus YBR279W, strain paf1, hits give low values 1 | locus YCL011C, strain gbp2, hits give low values 1.01 | locus YCL016C, strain dcc1, hits give low values 1.01 | locus YCL029C, strain bik1, hits give low values 1 | locus YCL061C, strain MRC1, hits give low values 1 | locus YCL069W, strain vba3, hits give low values 1 | locus YCR088W, strain abp1, hits give low values 1.01 | locus YDL005C, strain med2, hits give low values 1.02 | locus YDL035C, strain GPR1, hits give low values 1.03 | locus YDL040C, strain nat1, hits give low values 1.01 | locus YDL074C, strain BRE1, hits give low values 1.07 | locus YDL101C, strain DUN1, hits give low values 1.04 | locus YDL134C, strain PPH21, hits give low values 1.04 | locus YDL185W, strain tfp1, hits give low values 1.02 | locus YDL192W, strain arf1, hits give low values 1.02 | locus YDR001C, strain nth1, hits give low values 1 | locus YDR069C, strain doa4, hits give low values 1.02 | locus YDR101C, strain arx1, hits give low values 0.99 | locus YDR137W, strain rgp1, hits give low values 1.12 | locus YDR159W, strain sac3, hits give low values 1.03 | locus YDR162C, strain NBP2, hits give low values 1.04 | locus YDR195W, strain ref2 0.986 | locus YDR297W, strain sur2, hits give low values 1.02 | locus YDR318W, strain mcm21, hits give low values 1.02 | locus YDR334W, strain swr1, hits give low values 1 | locus YDR335W, strain msn5, hits give low values 1 | locus YDR388W, hits give low values 1.02 | locus YDR392W, strain spt3, hits give low values 1.03 | locus YDR502C, strain sam2, hits give low values 1.04 | locus YEL003W, strain gim4, hits give low values 1 | locus YEL037C, strain rad23, hits give low values 1 | locus YEL061C, strain CIN8 (second series), hits give low values 1.01 | locus YER015W, strain faa2, hits give low values 1.01 | locus YER016W, strain bim1, hits give low values 1.02 | locus YER110C, hits give low values 1.02 | locus YER111C, strain swi4, hits give low values 1.02 | locus YER155C, strain BEM2 (second series), hits give low values 1.01 | locus YER155C, strain BEM2, hits give low values 1 | locus YER167W, strain BCK2, hits give low values 1 | locus YFR010W, strain ubp6, hits give low values 1.01 | locus YGL078C, strain dbp3, hits give low values 1.05 | locus YGL086W, strain mad1, hits give low values 1.01 | locus YGL167C, strain pmr1, hits give low values 1.02 | locus YGL173C, strain kem1, hits give low values 1.03 | locus YGL227W, strain vid30, hits give low values 1.01 | locus YGL240W, strain doc1, hits give low values 1 | locus YGL248W, strain PDE1, hits give low values 1.02 | locus YGL253W, strain hxk2, hits give low values 1.02 | locus YGR078C, strain PAC10, hits give low values 1.05 | locus YGR135W, strain pre9, hits give low values 1.07 | locus YGR252W, strain gcn5, hits give low values 1.13 | locus YHR013C, strain ard1, hits give low values 1.04 | locus YHR027C, strain rpn1, hits give low values 1.02 | locus YHR030C, strain SLT2, hits give low values 1.01 and 1.04 | locus YHR079C, strain IRE1 (second series), hits give low values 1.01 | locus YHR079C, strain IRE1, hits give low values 1.02 | locus YHR094C, strain hxt1, hits give low values 1.01 | locus YHR129C, strain ARP1, hits give low values 1.02 | locus YHR142W, strain chs7, hits give low values 1.01 | locus YHR200W, strain rpn10, hits give low values 1.02 | locus YIL066C, strain RNR3, hits give low values 1.02 | locus YIL073C, strain SPO22, hits give low values 1.06 | locus YIL125W, strain kgd1, hits give low values 0.995 | locus YIR030C, strain dcg1, hits give low values 1.02 | locus YJL092W, strain hpr5, hits give low values 1 | locus YJL095W, strain BCK1 (second series), hits give low values 1.01 | locus YJL095W, strain BCK1, hits give low values 1.07 and 1.03 | locus YJL115W, strain asf1, hits give low values 1.01 | locus YJL129C, strain trk1, hits give low values 1.03 | locus YJL134W, strain LCB3, hits give low values 1.01 | locus YJL154C, strain vps35, hits give low values 1.02 | locus YJL164C, strain tpk1, hits give low values 1.01 | locus YJL166W, strain qcr8, hits give low values 1.01 | locus YJL168C, strain set2, hits give low values 1.02 | locus YJL187C, strain SWE1 (second series), hits give low values 1.05 | locus YJL187C, strain SWE1, hits give low values 1.01
